Our source for the growth values is PubChem BioAssay (NCI).

“And” between values parts separate entries of the source, which are not always exact repeats. Identical values can stand only once. The panel holds about 83,000 compounds, 20% with a hit somewhere; the sample as a whole holds those more often.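 Percent growth is the endpoint: 0 to 100 indicates growth inhibition (40 means 60% inhibition), 0 means no net growth, and negative values indicate cell death.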 The source made the active and inactive calls. Rule for the calls: active = growth percent below 10; inactive = the rest.

The first test has as its system NCI-H460 lung. Put plainly: NCI-60 one-dose screen, 48 h (100 = growth as untreated, 0 = no growth, -100 = all killed). Conditions: 10 µM unless noted.
As to `CN(C)CCN1C(=O)c2c(c3c4ccccc4n4c3c3c2c2ccccc2n3C2CC(O)C(O)C4(C)O2)C1=O` (stereo unspecified), the growth is 2.33% (active).

Take `O/N=C(/c1ccccc1)c1ccc2c3c(cccc13)CC2`: the growth is 87.6% (inactive) and 96.7% (inactive).

In the case of `CCNC(=O)Oc1ccc(/C(=C(/C)Cc2ccc(OC)cc2)c2ccc(OCCN(CC)CC)cc2)cc1`, the growth is 13.5% (inactive).

On to `Cc1nnc(NS(=O)(=O)c2ccc(N=Nc3ccc(N)nc3N)cc2)s1`, for which the growth is 110% (inactive) and 112% (inactive).

For `Cn1cc(C2=C(c3cccc4ccccc34)C(=O)NC2=O)c2cc(Br)ccc21`, the growth was 104% (inactive).

Take `Cc1ccc2nc3ccccc3c(NCc3ccc(Cl)cc3)c2c1`: the growth is 29.5% (inactive).

On to `Brc1ccc(/C=C(/C2=NCCN2)n2ccc3ccccc32)cc1`, for which the growth is 76.4% (inactive).

Take `Cn1cc2c(=O)nc3c(-c4nc5ccccc5[nH]4)n[nH]n3c2n1`: the growth is 81.9% (inactive).

On to `Cc1ccc2[nH]c(=S)[nH]c(=O)c2c1`, for which the growth was 106% (inactive).

As for `N#CC1=C(N)Oc2c(sc3c(Br)cccc23)C1c1ccccn1` (stereo unspecified), the growth was 20.4% (inactive).

`Cc1nc2sc(C(=O)Nc3cccc4ncccc34)c(N)c2cc1C(C)O` (stereo unspecified): the growth is 80.9% (inactive).

Take `COc1ccc2c(O)c(/C=C3\N=Nc4nc(C)ccc43)oc2c1CC1CCNCC1`: the growth is 79.3% (inactive).

Regarding `Clc1ccc(Nc2nc(Nc3ccc(Cl)cc3)nc(Nc3ccc(-c4cc(-c5cccc(Cl)c5)on4)cc3)n2)cc1`, the growth was 96.1% (inactive).

On to `O=C(/C=C/c1ccc(Cl)s1)c1ccc(Cl)s1`, for which the growth is 101% (inactive) and 115% (inactive).

Take `O=C1/C(=C/c2ccc(-c3cccc(C(F)(F)F)c3)o2)SC(=S)N1CCc1ccc(O)cc1`: the growth is 72.4% (inactive).

Consider `O=C(CCN1CCOCC1)Nc1cccc(-n2cc(-c3ccncc3)c(-c3ccc(Cl)c(O)c3)n2)c1`, for which the growth was 17.8% (inactive).

As to `O=C(Nc1ccc(Cl)c(Cl)c1)Nc1ccc(Cl)c(Cl)c1`, the growth was -63.6% (active) and 4.34% (active).

Regarding `CCn1cc(C(=O)NN=C2CCCC2)c(=O)c2ccc(C)nc21`, the growth is 92.9% (inactive).

Turning to `CCOc1ccccc1NC(=O)c1cc2ccccc2cc1O`, the growth is 26.9% (inactive).

Turning to `O=C(c1ccc(Nc2nccc(NCCCNc3ccnc4cc(Cl)ccc34)n2)cc1)N1CCCCC1`, the growth is 11.3% (inactive).

Turning to `Cc1ccc(-c2nc3nc(-c4ccc(Br)cc4)nc(N4CCCNCC4)c3o2)cc1`, the growth is -73% (active).

For `S=c1nc(CS)[nH]c2ccccc12`, the growth is 100% (inactive).

As to `Cc1ccc2c(c1)C(C)Cc1c(ncnc1-n1cnc3cc(C)ccc31)N2C` (stereo unspecified), the growth is 3.51% (active).

Take `Clc1ccc(/C=N\N2CCCCCC2)cc1`: the growth is 108% (inactive) and 119% (inactive).

Regarding `CC(=O)OC[C@]12CCC(C)(C)C=C1[C@H]1CC[C@@H]3[C@@]4(C)CCCNC(C)(C)[C@@H]4CC[C@@]3(C)[C@]1(C)CC2`, the growth is 49.4% (inactive).

Consider `Cc1[nH]c(C(=O)Nc2nc3ccc(NC(=O)CCN)cc3s2)c(Cl)c1Cl`, for which the growth is 42.6% (inactive).

As for `COc1ccc(C(=O)c2ccc(OC)c(OC)c2OC)cc1`, the growth was 20.1% (inactive) and 5.6% (active).

Consider `COc1cc(NC2CCCCC2O)c2nc(-c3ccc(Cl)cc3)ccc2c1` (stereo unspecified), for which the growth is 41.2% (inactive) and 57.9% (inactive).

Consider `CN1CCCc2cc(/C=C3\SC(=S)N(C(Cc4ccc(O)cc4)C(=O)O)C3=O)ccc21` (stereo unspecified), for which the growth was 107% (inactive).

Take `Cc1cc(N2CCN(CC(=O)Nc3ccc4c(ccn4Cc4ccccc4)c3)CC2)nc(N2CCCCCC2)n1`: the growth was 40% (inactive).

As for `CCCCC1COc2cccc3c2N1C=C/C3=C\C(=O)N(C)c1cccc(Cl)c1` (stereo unspecified), the growth is 105% (inactive).

In the case of `O=C(NNc1ccccc1)C1CCCN1` (stereo unspecified), the growth was 99.1% (inactive).

Regarding `O=C1C=C(Nc2ccccc2)c2ncccc2C1=O`, the growth was -69.4% (active).

For the molecule `Nc1nc(CSc2n[nH]c(N)n2)nc(Nc2ccccc2)n1`, the growth was 103% (inactive).

Turning to `O=C1/C(=C/c2ccccc2[N+](=O)[O-])Cc2ccccc21`, the growth is 7.04% (active) and 23.6% (inactive).

`COc1ccc(/C=C2/C(=O)N=C3N2NC(c2ccccc2)=CN3c2ccccc2)cc1`: the growth was 106% (inactive).

As for `CCN(CC)CCCN1C(=O)c2c(c(C)c3c(oc4cc(OC)ccc43)c2C)C1=O`, the growth is 92.6% (inactive).

`CC[C@]12CN3CCc4c([nH]c5ccccc45)[C@@](C(=O)OC)(c4cc5c(cc4OC)N(C)[C@H]4[C@@](O)(C(=O)OC)[C@H](OC(C)=O)[C@]6(CC)C=CCN7CC[C@]54[C@@H]76)CC(C3)[C@H]1O2` (stereo partly specified): the growth is -27.3% (active).

Take `O=C(/C=C\c1ccc(Cl)c(Cl)c1)c1ccccc1`: the growth is 101% (inactive) and 100% (inactive).

Another test deals with HOP-92 NSCLC. Described as above. Conditions: 10 µM unless noted.
For the molecule `CN(C)CCN1C(=O)c2c(c3c4ccccc4n4c3c3c2c2ccccc2n3C2CC(O)C(O)C4(C)O2)C1=O` (stereo unspecified), the growth is 75.9% (inactive).

As to `O/N=C(/c1ccccc1)c1ccc2c3c(cccc13)CC2`, the growth is 49.4% (inactive) and 64.9% (inactive).

As to `CCNC(=O)Oc1ccc(/C(=C(/C)Cc2ccc(OC)cc2)c2ccc(OCCN(CC)CC)cc2)cc1`, the growth is 43.3% (inactive).

On to `Cc1nnc(NS(=O)(=O)c2ccc(N=Nc3ccc(N)nc3N)cc2)s1`, for which the growth is 95.5% (inactive).

In the case of `Cn1cc(C2=C(c3cccc4ccccc34)C(=O)NC2=O)c2cc(Br)ccc21`, the growth was 171% (inactive).

For `Cc1ccc2nc3ccccc3c(NCc3ccc(Cl)cc3)c2c1`, the growth was -4.63% (active).

With `Brc1ccc(/C=C(/C2=NCCN2)n2ccc3ccccc32)cc1`, the growth is 34.3% (inactive).

For the molecule `Cn1cc2c(=O)nc3c(-c4nc5ccccc5[nH]4)n[nH]n3c2n1`, the growth is 83.6% (inactive).

As to `Cc1ccc2[nH]c(=S)[nH]c(=O)c2c1`, the growth was 93.4% (inactive).

`N#CC1=C(N)Oc2c(sc3c(Br)cccc23)C1c1ccccn1` (stereo unspecified): the growth is 35.3% (inactive).

With `Cc1nc2sc(C(=O)Nc3cccc4ncccc34)c(N)c2cc1C(C)O` (stereo unspecified), the growth was 70.5% (inactive).

For `COc1ccc2c(O)c(/C=C3\N=Nc4nc(C)ccc43)oc2c1CC1CCNCC1`, the growth is 39.2% (inactive).

On to `Clc1ccc(Nc2nc(Nc3ccc(Cl)cc3)nc(Nc3ccc(-c4cc(-c5cccc(Cl)c5)on4)cc3)n2)cc1`, for which the growth is 60.4% (inactive).

As to `O=C(/C=C/c1ccc(Cl)s1)c1ccc(Cl)s1`, the growth is 79.3% (inactive) and 105% (inactive).

In the case of `O=C1/C(=C/c2ccc(-c3cccc(C(F)(F)F)c3)o2)SC(=S)N1CCc1ccc(O)cc1`, the growth was 63.5% (inactive).

On to `O=C(CCN1CCOCC1)Nc1cccc(-n2cc(-c3ccncc3)c(-c3ccc(Cl)c(O)c3)n2)c1`, for which the growth is 23.7% (inactive).

For `O=C(Nc1ccc(Cl)c(Cl)c1)Nc1ccc(Cl)c(Cl)c1`, the growth is -86.2% (active) and -5.71% (active).

As for `CCn1cc(C(=O)NN=C2CCCC2)c(=O)c2ccc(C)nc21`, the growth is 90.6% (inactive).

As to `CCOc1ccccc1NC(=O)c1cc2ccccc2cc1O`, the growth is 5.82% (active).

Consider `O=C(c1ccc(Nc2nccc(NCCCNc3ccnc4cc(Cl)ccc34)n2)cc1)N1CCCCC1`, for which the growth was 64.3% (inactive).

As to `Cc1ccc(-c2nc3nc(-c4ccc(Br)cc4)nc(N4CCCNCC4)c3o2)cc1`, the growth is 91.7% (inactive).

For the molecule `S=c1nc(CS)[nH]c2ccccc12`, the growth was 96.8% (inactive).

Turning to `Cc1ccc2c(c1)C(C)Cc1c(ncnc1-n1cnc3cc(C)ccc31)N2C` (stereo unspecified), the growth is 10.4% (inactive).

Take `CC(=O)OC[C@]12CCC(C)(C)C=C1[C@H]1CC[C@@H]3[C@@]4(C)CCCNC(C)(C)[C@@H]4CC[C@@]3(C)[C@]1(C)CC2`: the growth is 83% (inactive).

With `Cc1[nH]c(C(=O)Nc2nc3ccc(NC(=O)CCN)cc3s2)c(Cl)c1Cl`, the growth is 73.9% (inactive).

For `COc1ccc(C(=O)c2ccc(OC)c(OC)c2OC)cc1`, the growth is 59.6% (inactive) and 41.5% (inactive).

With `CN1CCCc2cc(/C=C3\SC(=S)N(C(Cc4ccc(O)cc4)C(=O)O)C3=O)ccc21` (stereo unspecified), the growth was 93.8% (inactive).

Regarding `Cc1cc(N2CCN(CC(=O)Nc3ccc4c(ccn4Cc4ccccc4)c3)CC2)nc(N2CCCCCC2)n1`, the growth is 0.991% (active).

Turning to `CCCCC1COc2cccc3c2N1C=C/C3=C\C(=O)N(C)c1cccc(Cl)c1` (stereo unspecified), the growth was 92% (inactive).

On to `O=C(NNc1ccccc1)C1CCCN1` (stereo unspecified), for which the growth is 108% (inactive).

In the case of `O=C1C=C(Nc2ccccc2)c2ncccc2C1=O`, the growth is -79.9% (active).

Regarding `Nc1nc(CSc2n[nH]c(N)n2)nc(Nc2ccccc2)n1`, the growth was 95.4% (inactive).

Take `O=C1/C(=C/c2ccccc2[N+](=O)[O-])Cc2ccccc21`: the growth is 51.9% (inactive) and 77.4% (inactive).

Regarding `COc1ccc(/C=C2/C(=O)N=C3N2NC(c2ccccc2)=CN3c2ccccc2)cc1`, the growth was 102% (inactive).

In the case of `CCN(CC)CCCN1C(=O)c2c(c(C)c3c(oc4cc(OC)ccc43)c2C)C1=O`, the growth was 87.3% (inactive).

For the molecule `CC[C@]12CN3CCc4c([nH]c5ccccc45)[C@@](C(=O)OC)(c4cc5c(cc4OC)N(C)[C@H]4[C@@](O)(C(=O)OC)[C@H](OC(C)=O)[C@]6(CC)C=CCN7CC[C@]54[C@@H]76)CC(C3)[C@H]1O2` (stereo partly specified), the growth is 9.26% (active).

With `O=C(/C=C\c1ccc(Cl)c(Cl)c1)c1ccccc1`, the growth is 70.7% (inactive).
